# Data as given in PubChem BioAssay (NCI).
# About 83,000 compounds went through this panel and 20% of them were active in at least one assay; those are over-represented in the sample as a whole.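 The test compound was applied at a single concentration to cells in 96-well plates for 48 hours, and percent growth was recorded.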 A number with no mark means an inactive call. Calls of active or inactive are those of the source.
# Test system: OVCAR-3 ovarian
# Assay: NCI-60 one-dose screen, 48 h (100 = growth as untreated, 0 = no growth, -100 = all killed)
# Settings: 10 µM unless noted
# Method: Growth inhibition of the OVCAR-3 human tumor cell line is measured as a screen for anti-cancer activity. Cells are grown in 96 well plates and exposed to the test compound for 48 hours. Compounds are tested at a single concentration, which is 10^-5 M for most compounds. The reported endpoint is percent growth (GI% or GIPRCNT), where numbers from 0 - 100% represent growth inhibition, and numbers from -100% - 0 represent cell death. For example, a value of 40 represents 60% growth inhibition. A value of 0 means no net growth occurred over the course of the experiment. A value of -40 indicates 40% of cells at the beginning of the experiment died by the end of the experiment. A value of -100 means all cells are dead at the end of the experiment.
# NCI-60 Human Tumor Cell Lines Screen was performed using the standard one-dose NCI protocol, which is described in more detail at https://dtp.cancer.gov/discovery_development/nci-60/default.htm.
# Compounds with GIPRCNT values below 10 were considered active. Activity score was based on GIPRCNT using the following formula: […]
# Score is 0 for GIPRCNT values of 100 or above, 50 for GIPRCNT values of 0, and 100 for GIPRCNT values of -100.
row,SMILES,growth
1,O=C(O)c1cn(C2CC2)c2cc(N3CCN(C(=O)CN4C(=O)CSC4=O)CC3)c(F)cc2c1=O,108%
2,O=C(CCC(=O)N1CCOCC1)OCCCCCCSc1ccc([N+](=O)[O-])c2nonc12,-66.9% (active)
3,CC1(C)CC[C@]23CC[C@]4(C)[C@H](CC[C@@H]5[C@@]6(C)CCCN(CO)C(C)(C)[C@@H]6CC[C@]54C)[C@H]2[C@H]1OC3,66.6%
4,Cc1ccc(-n2cc(/C=N/NC(=O)c3ccncc3)c(-c3ccc(S(C)(=O)=O)cc3)n2)cc1,82.3%
5,C=CCn1c(SCC(=O)Nc2ccc(C(=O)/C=C/c3ccc(C)cc3)cc2)nnc1-c1c[nH]c2ccccc12,99.4%
6,NS(=O)(=O)c1ccc(Nc2nc(N/N=C/c3ccc(Cl)cc3)nc(Nc3ccccc3)n2)cc1,70.4%
7,COc1ccc(NC2=C(Cl)C(=O)c3nc(C)ccc3C2=O)cc1OC,13.2%
8,CNC(=O)c1cc(-n2ccc3cc(NC(=O)Nc4ccc(N5CCOCC5)c(C(F)(F)F)c4)ccc32)ccn1,76.4%
9,C#Cc1nc(C(=O)NCCC(=O)Nc2ccc(NC(=O)c3ccc(/C=C/C(=O)c4nccn4C)cc3)cc2)cs1,-11.5% (active)
10,CCCn1cnc2c(c1=N)C(c1ccc(Cl)cc1)c1sc3c(C)cccc3c1O2 (stereo not given),2.26% (active)
11,C=CCn1c(SCC(=O)Nc2ccc(C(=O)/C=C/c3ccc(Br)cc3)cc2)nnc1-c1c[nH]c2ccccc12,86.9%
12,C#CCOc1ccc(/C=N\Nc2nc(-c3ccc(C)cc3)cs2)cc1OC,99.3%
13,CCn1c(SCC(=O)Nc2cccc(C(=O)/C=C/c3cc(OC)c(OC)c(OC)c3)c2)nc2ccccc2c1=O,14.3%
14,Clc1cccc(/C=N/Nc2nc(N/N=C/c3cccc(Cl)c3Cl)nc(N3CCCCC3)n2)c1Cl,8.19% (active)
15,CCN1CCN(Cc2ccc(C(=O)Nc3ccc(C)c(Oc4ccc(-c5[nH]nc6ncnc(N)c56)cc4)c3)cc2C(F)(F)F)CC1,116%
16,COc1cc(/C=C2\C(=O)Nc3ccccc32)ccc1OCc1ccc(F)cc1,117%
17,COc1cc(Cn2cc3c(c2)-c2onc(CN4CCOCC4)c2CC3)cc(OC)c1OC,113%
18,NS(=O)(=O)c1ccc(-n2cc(CN3CCNCC3)nn2)cc1,111%
19,CC(=O)N(C)C1CCc2c(sc(NC(=O)c3ccc(C(C)(C)C)cc3)c2C(N)=O)C1 (stereo not given),83.7%
20,N#Cc1cn(Cc2ccc(Cl)cc2Cl)c(C(=O)c2ccc(Br)cc2)c1N,105%

row,SMILES,growth
1,N#Cc1cccc(/C(N)=N/C(N)=N/c2nc3ccccc3s2)c1,20.6%
2,COc1ccc(-n2c(/C=C3\C(=O)Nc4ccccc43)ccc2CO)cc1,114%
3,O=C(NCCn1ccnc1)c1ccc(-c2nc3ccc4[nH]ncc4c3c3c2CCCC3)cc1,36.7%
4,O=C1Nc2ccccc2/C1=C/c1ccc(CO)n1-c1ccc(Cl)cc1,31.7%
5,O=C(Nc1ccc2c(ccn2Cc2ccccn2)c1)c1cnccn1,110%
6,Oc1ccc(CSc2nnc(-c3ccc(Cl)cc3)n2-c2ccccc2)c2cccnc12,25.3%
7,O=C(NNc1nc2cc(F)c(F)cc2n2c(CN3CC4CNCC4C3)ccc12)c1cnccn1 (stereo not given),35.9%
8,O=C1C(c2ccccc2)=C(N2CCc3ccccc32)OC1(Cl)Cl,3.88% (active)
9,CCOC(=O)C(=O)/C(=C\c1ccc(Cl)cc1)C(=O)N1C(=S)NC(=O)C1CC(C)C (stereo not given),111%
10,CC(C)(C)c1ccc(C(=O)Nc2sc3c(c2C(N)=O)CC/C(=N\O)C3)cc1,12.6%
11,CCc1cccc2c3c(sc12)C(c1ccc(Cl)cc1)C(C#N)=C(/N=C/c1ccc(Cl)cc1)O3 (stereo not given),-14.2% (active)
12,O=C(CSc1nnc(-c2ccc3nc(-c4ccccc4)[nH]c3c2)o1)Nc1ccc(C(=O)/C=C/c2ccccc2)cc1,116%
13,NS(=O)(=O)c1ccc(Nc2nc(N/N=C/c3c[nH]c4ccccc34)nc(Nc3ccccc3)n2)cc1,26.7%
14,CS(=O)(=O)c1ccc(-c2nn(-c3ccccc3)cc2/C=N/NC(=O)c2nc(N)n[nH]2)cc1,97.1%
15,CC/C(=C/c1c(O)cccc1OC)c1ccc2c(OC)cccc2[o+]1,109%
16,CN1CCN(c2ccc(/C=N/Nc3nc4ccccc4c(=O)n3-c3ccccc3)cc2)CC1,104%
17,C=CC(=O)N1CC=C(c2cc3c(N[C@H](C)c4ccccc4)ncnc3[nH]2)CC1,70.3%
18,Cc1[nH]c(C(=O)Nc2ccccc2OCc2cccc(C(=O)N3CCC[C@@H](N)C3)c2)c(Cl)c1Cl,-87.4% (active)
19,Clc1ccc(N/N=c2/oc3ccccc3cc2-c2cc3ccccc3[nH]2)cc1,47.7%
20,N#Cc1cccc(CN2CCC3=C(C2)C(=O)N(Cc2ccc(Cl)cc2)C2=NCCCN23)c1,23.3%
